Molecules are shown by their SMILES. Unmarked numbers belong to inactive results. Inconclusive results are not listed. Activity calls are given as the source filed them. Unless noted, calls come from the whole dose curve; as a rule, active = well fitted curve in the direction sought with a large enough effect in the repeat runs; inconclusive = weak or mixed curves; inactive = no such curve, though single readings can be large; an effect the other way counts as inactive or inconclusive.

The nature of test [1]: qHTS assay to identify small molecule agonists of the androgen receptor (AR) signaling pathway in the presence of an antagonist - cell viability counter screen (AID 1259379). Note: nearly all actives have a fitted effect of over 25% in size. Note: potency is the fitted concentration of half-maximal effect. Summed up:
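Viability counter screen: CellTiter-Fluor fluorescence, measured in the same wells as the luciferase read-out. MDA-kb2 cells, 3,000/well, with nilutamide at 3.0uM final and compounds at 15 concentrations, 16 hr at 37C, 0% CO2.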
For orientation: qHTS replaces the single test concentration by a dilution series.

A short description of test [2]: qHTS assay to identify small molecule agonists of the estrogen receptor beta (ER-beta) signaling pathway - cell viability counter screen (AID 1259380). Note: nearly all actives have a fitted effect of over 30% in size. Note: potency is the fitted concentration of half-maximal effect. A digest of the protocol: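 Luminescence read-out (CellTiter-Glo, 30 min, room temp) taken in the same wells as the beta-lactamase reporter assay; ER-beta-UAS-bla HEK293T cells exposed to DMSO-dissolved compounds for 16 hr at 37C in 2% charcoal-stripped FBS medium.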

The nature of test [3]: qHTS assay to identify small molecule antagonists of the estrogen receptor beta (ER-beta) signaling pathway - cell viability counter screen (AID 1259382). Note: nearly all actives have a fitted effect of over 55% in size. Note: potency is the fitted concentration of half-maximal effect. Summed up:
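Luminescent ATP read-out (CellTiter-Glo, 30 min, RT) taken in the same wells as the bla reporter assay. HEK293T ER-beta-UAS-bla cells in 2% charcoal-stripped FBS were exposed to compounds with 1nM E2 for 16 hr at 37C.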

The target of test [4] is Estrogen receptor (Homo sapiens) (UniProt P03372). Description: qHTS assay to identify small molecule agonists of the estrogen receptor alpha (ER-alpha) signaling pathway in the presence of an antagonist (AID 1259383; calls by dose curve; note: top concentration of the series differs between compounds; nearly all actives have a fitted effect of over 15% in size). Summed up:
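Luciferase luminescence (ONE-Glo, 30min at room temperature) measured in VM7Luc4E2 cells after 22hr compound exposure at 15 concentrations, with 10.0nM ICI-182,780 final present; cells express endogenous ER-alpha and carry four EREs upstream of luciferase.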

Test [5] has as its target Thyrotropin receptor (Homo sapiens) (UniProt P16473). Kind of test: qHTS assay to identify small molecule antagonists of the thyroid stimulating hormone receptor (TSHR) signaling pathway (AID 1259385; calls by dose curve; note: nearly all actives have a fitted effect of over 20% in size). A digest of the protocol: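 TSHR-HEK293 cells (800/well) plated 18 h, then compounds with Ro20-1724 and TSH at 1.5 ng/mL final, 30 min at room temperature. cAMP quantified by HTRF (cAMP-d2/anti-cAMP-cryptate, 1 h); 15 concentrations in triplicate.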

Test [6] can be described thus: qHTS assay to identify small molecule agonists of the estrogen receptor alpha (ER-alpha) signaling pathway in the presence of an antagonist - cell viability counter screen (AID 1259386).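 Note: cells exposed to compounds for 22 h at 37 °C before the viability read; nearly all actives have a fitted effect of over 30% in size.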 Note: potency is the fitted concentration of half-maximal effect. A digest of the protocol:
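Read-out: CellTiter-Fluor fluorescence after 1hr reagent incubation, measured in the same wells as the luciferase readout. VM7Luc4E2 cells were exposed to 15 compound concentrations with 10.0nM ICI-182,780 for 22hr at 37C.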

Test [7] concerns the target Progesterone receptor (Homo sapiens) (UniProt P06401). Description: qHTS assay to identify small molecule agonists of the progesterone receptor (PR) signaling pathway (AID 1346784; calls by dose curve; note: nearly all actives have a fitted effect of over 30% in size). Summed up:
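The screen uses PR-UAS-bla HEK 293T cells in charcoal-stripped serum (2%). Compounds are applied for 16 hr at 37C after a 6 hr pre-incubation, and reporter activity is detected with a FRET beta-lactamase substrate after 2 hr at room temperature.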

A short description of test [8]: qHTS assay to identify small molecule antagonists of the progesterone receptor (PR) signaling pathway - cell viability counter screen (AID 1346798). Note: nearly all actives have a fitted effect of over 50% in size. Note: potency is the fitted concentration of half-maximal effect. A digest of the protocol: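 Viability was determined by ATP-based luminescence (CellTiter-Glo) in PR-UAS-bla HEK293T cells cultured in 2% charcoal-stripped serum and incubated 16 hr with compounds under R5020 stimulation.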

Test [9] is described as follows: qHTS assay to identify small molecule agonists of the progesterone receptor (PR) signaling pathway - cell viability counter screen (AID 1346799; calls by dose curve; note: nearly all actives have a fitted effect of over 45% in size; note: potency is the fitted concentration of half-maximal effect). A digest of the protocol: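 Viability was scored by ATP luminescence (CellTiter-Glo, 30 min, room temperature) in the same wells used for the reporter readout, after 16 hr compound exposure of PR-UAS-bla HEK293T cells.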

Test [10] is described as follows: qHTS assay to identify small molecule antagonists of the TGF-beta/Smad signaling pathway - cell viability counter screen (AID 1346824). Note: nearly all actives have a fitted effect of over 50% in size. Summed up:
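SBE-bla HEK 293T cells, incubated overnight, then compound plus 0.25 ng/mL TGF-beta1 (stock added) for 5 hr at 37 C. Viability was read in the same wells by CellTiter-Glo luminescence after 30 min at room temperature.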

Test [11] can be described thus: qHTS assay to identify small molecule agonists of the TGF-beta/Smad signaling pathway - cell viability counter screen (AID 1346829). Note: nearly all actives have a fitted effect of over 45% in size. Note: potency is the fitted concentration of half-maximal effect. Summed up:
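Tox21 qHTS format: SBE-bla HEK 293T cells treated with DMSO-dissolved compounds for 5 hr; CellTiter-Glo luminescence after 30 min at room temperature.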

Test [12] is described as follows: qHTS assay to identify small molecule agonists of the TGF-beta/Smad signaling pathway (AID 1346859; active = well fitted activation curve with a large enough effect in the signal ratio in the repeat runs, not every such curve was filed as active; the % refers to the signal ratio; note: series mostly up to about 77 µM). A digest of the protocol: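 Dual-wavelength fluorescence (460/530 nm emission) quantified beta-lactamase expression under the Smad binding element in HEK 293T cells following 5 hr compound treatment at 37 C.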
In test [13] the target is Thyrotropin-releasing hormone receptor (Homo sapiens) (UniProt P34981). Kind of test: qHTS assay to identify small molecule antagonists of the thyrotropin-releasing hormone receptor (TRHR) signaling pathway (AID 1346877; active = well fitted inhibition curve with a large enough effect in the repeat runs, not every such curve was filed as active; note: series mostly up to about 51 µM). Summed up:
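HEK293/TRHR cells, 18 h, 37 °C; Ca2+ dye 2 h; cpd 5 min RT; TRH 1 nM final; fluorescence read 3 min, 1 s intervals; 15 concs, triplicate.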

Test [14] shares this target. Kind of test: qHTS assay to identify small molecule agonists of the thyrotropin-releasing hormone receptor (TRHR) signaling pathway (AID 1346891; calls by dose curve;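 note: HEK293 cells expressing TRHR with calcium dye readout; series mostly up to about 58 µM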). Summed up:
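Kinetic fluorescence (3 min, 1 s intervals) reported intracellular calcium after compound transfer onto TRHR-Hek293 cells pre-loaded with dye for 2 h at 37 °C.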

Test [15] is described as follows: Human pregnane X receptor (PXR) small molecule agonists, qHTS cell viability counter screen (AID 1346977). Note: nearly all actives have a fitted effect of over 50% in size. Note: potency is the fitted concentration of half-maximal effect. Summed up:
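HepG2 cells stably carrying the PXR-Luc reporter are cultured with 5% charcoal-stripped FBS and treated with compounds for 24hr. CellTiter-Fluor is added at 23hr and fluorescence is read after 1hr.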

Test [16] addresses Progesterone receptor (Homo sapiens) (UniProt P06401). Kind of test: qHTS assay to identify small molecule antagonists of the progesterone receptor (PR) signaling pathway (AID 1346795; active = well fitted inhibition curve with a large enough effect in the signal ratio in the repeat runs, not every such curve was filed as active; the % refers to the signal ratio; note: potency is the fitted concentration of half-maximal effect). A digest of the protocol:
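After 6 hr plating at 37C in 2% stripped-serum medium, PR-UAS-bla HEK293T cells got compounds, then 1 nM R5020. Sixteen hours later, LiveBLAzer substrate was applied for 2 hr at room temperature and fluorescence was recorded.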

Test [17] can be described thus: qHTS assay to identify small molecule agonists or antagonists of the thyroid stimulating hormone receptor (TSHR) signaling pathway - wild type cell line counter screen (AID 1259384; calls by dose curve). Summed up:
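Wild-type Hek293 cells, 800/well, 18 h at 37C, then compound with Ro20-1724 for 30 min RT. cAMP by HTRF (cAMP-d2/anti-cAMP cryptate), 1 h RT, fluorescence read. 15 concentrations, triplicates.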

Estrogen receptor (Homo sapiens), sequence (P03372 whole entry, looked up): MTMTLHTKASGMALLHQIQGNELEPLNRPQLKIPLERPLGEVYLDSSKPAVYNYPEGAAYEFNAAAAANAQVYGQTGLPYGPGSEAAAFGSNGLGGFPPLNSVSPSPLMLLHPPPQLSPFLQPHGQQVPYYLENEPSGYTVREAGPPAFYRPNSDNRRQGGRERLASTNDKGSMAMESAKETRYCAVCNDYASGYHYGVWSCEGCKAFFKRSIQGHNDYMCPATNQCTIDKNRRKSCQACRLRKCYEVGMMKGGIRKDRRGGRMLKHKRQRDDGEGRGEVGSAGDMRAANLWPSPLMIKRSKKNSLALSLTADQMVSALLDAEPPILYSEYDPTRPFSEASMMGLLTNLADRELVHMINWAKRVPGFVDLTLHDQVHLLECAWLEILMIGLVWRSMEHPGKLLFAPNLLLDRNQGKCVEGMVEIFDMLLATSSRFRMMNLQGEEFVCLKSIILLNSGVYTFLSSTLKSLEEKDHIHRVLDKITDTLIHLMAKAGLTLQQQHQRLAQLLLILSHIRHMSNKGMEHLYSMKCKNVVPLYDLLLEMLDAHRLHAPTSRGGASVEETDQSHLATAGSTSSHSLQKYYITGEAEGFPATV
Thyrotropin receptor (Homo sapiens), sequence (P16473 whole entry, looked up): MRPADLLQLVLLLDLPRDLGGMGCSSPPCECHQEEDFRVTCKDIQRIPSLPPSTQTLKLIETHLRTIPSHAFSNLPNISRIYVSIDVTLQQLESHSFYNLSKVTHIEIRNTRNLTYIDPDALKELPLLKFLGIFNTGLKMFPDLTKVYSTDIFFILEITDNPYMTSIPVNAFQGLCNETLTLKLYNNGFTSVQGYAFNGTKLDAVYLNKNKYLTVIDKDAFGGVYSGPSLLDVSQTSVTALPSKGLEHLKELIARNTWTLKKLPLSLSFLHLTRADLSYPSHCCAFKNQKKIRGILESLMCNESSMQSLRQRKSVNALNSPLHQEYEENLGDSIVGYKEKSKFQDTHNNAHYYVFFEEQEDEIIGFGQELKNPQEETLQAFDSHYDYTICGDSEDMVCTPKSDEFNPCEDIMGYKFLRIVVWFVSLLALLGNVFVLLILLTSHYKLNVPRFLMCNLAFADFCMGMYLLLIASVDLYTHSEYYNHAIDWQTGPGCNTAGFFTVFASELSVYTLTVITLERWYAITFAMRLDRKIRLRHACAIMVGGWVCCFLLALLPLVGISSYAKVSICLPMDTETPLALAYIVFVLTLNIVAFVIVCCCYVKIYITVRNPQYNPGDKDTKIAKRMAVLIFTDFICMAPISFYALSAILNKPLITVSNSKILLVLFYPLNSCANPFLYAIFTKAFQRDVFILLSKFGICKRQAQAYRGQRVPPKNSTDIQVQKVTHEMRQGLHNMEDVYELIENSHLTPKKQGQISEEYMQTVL
Progesterone receptor (Homo sapiens), sequence (P06401 whole entry, looked up): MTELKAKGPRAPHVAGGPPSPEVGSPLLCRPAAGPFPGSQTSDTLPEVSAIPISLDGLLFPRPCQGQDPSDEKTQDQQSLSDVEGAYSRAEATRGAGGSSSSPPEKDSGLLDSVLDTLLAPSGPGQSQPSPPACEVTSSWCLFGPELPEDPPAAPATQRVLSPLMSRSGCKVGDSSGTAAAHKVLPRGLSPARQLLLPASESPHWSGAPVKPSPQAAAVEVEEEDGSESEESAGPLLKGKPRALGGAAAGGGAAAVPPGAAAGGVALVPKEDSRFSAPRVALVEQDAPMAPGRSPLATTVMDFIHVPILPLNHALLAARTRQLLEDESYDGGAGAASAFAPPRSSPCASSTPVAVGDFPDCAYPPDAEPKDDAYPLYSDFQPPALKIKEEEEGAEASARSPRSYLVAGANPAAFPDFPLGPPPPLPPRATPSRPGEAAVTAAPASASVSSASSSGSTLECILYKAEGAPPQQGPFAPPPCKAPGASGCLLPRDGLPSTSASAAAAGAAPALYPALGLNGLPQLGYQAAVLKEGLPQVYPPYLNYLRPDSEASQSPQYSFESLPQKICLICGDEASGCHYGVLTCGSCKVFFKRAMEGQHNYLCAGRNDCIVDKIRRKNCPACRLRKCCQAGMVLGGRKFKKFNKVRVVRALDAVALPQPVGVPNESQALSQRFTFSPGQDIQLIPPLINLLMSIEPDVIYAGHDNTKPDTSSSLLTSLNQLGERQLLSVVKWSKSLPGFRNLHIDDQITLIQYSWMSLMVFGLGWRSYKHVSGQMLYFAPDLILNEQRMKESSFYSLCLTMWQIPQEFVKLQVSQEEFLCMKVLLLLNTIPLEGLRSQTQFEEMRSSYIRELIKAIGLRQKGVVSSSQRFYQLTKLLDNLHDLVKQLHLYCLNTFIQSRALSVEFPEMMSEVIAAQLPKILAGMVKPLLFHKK
Thyrotropin-releasing hormone receptor (Homo sapiens), sequence (P34981 whole entry, looked up): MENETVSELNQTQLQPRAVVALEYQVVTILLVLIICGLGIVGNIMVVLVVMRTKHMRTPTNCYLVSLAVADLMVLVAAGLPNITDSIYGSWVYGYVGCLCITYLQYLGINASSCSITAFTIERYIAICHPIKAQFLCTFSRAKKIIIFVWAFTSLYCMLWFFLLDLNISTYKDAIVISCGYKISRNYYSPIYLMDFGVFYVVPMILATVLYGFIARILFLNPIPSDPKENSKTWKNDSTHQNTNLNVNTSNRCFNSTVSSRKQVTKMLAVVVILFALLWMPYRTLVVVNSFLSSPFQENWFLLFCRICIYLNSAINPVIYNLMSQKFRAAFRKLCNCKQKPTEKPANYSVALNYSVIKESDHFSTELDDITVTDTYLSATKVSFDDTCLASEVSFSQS

Consider `COc1cccc(CCc2ccccc2OCC(CN(C)C)OC(=O)CCC(=O)O)c1` (stereo not given), for which the Potency result in [1], in test [4], in test [5], in test [6], in [10] and in test [11] was “inactive” each time. Besides, the Potency result in test [12], in [13] and in [14] was “inactive” in each case. Moreover, the Potency in [2] was 23.7 µM (active); in [3] it was 21.1 µM (active); in test [8] it was 13.3 µM (active); in test [9], 2.98 µM (active); in [15], 26.6 µM (active). Also, the molecule was classed as inactive in test [7].
In the case of `CCCCCCCCCCc1ccccc1`, the Potency result in test [1], in [2], in [3], in test [4], in [6] and in [16] was “inactive” throughout. The Potency entry in test [8], in test [9], in test [10], in test [11], in test [12] and in test [14] was “inactive” throughout. The Potency result in test [15] is “inactive”. Further, the result in [7] was inactive.
For `C=CC(C)C#N` (stereo not given), the Potency result in test [1], in test [2], in [3], in [8], in test [10] and in [11] was “inactive” each time. The Potency result in test [12] and in test [15] was “inactive” throughout. In addition, the result in test [7] was inactive.
Regarding `CCCCCCC(C)OC(=O)COc1nc(F)c(Cl)c(N)c1Cl` (stereo not given), the Potency result in [1], in test [3], in [5], in test [8], in test [9] and in test [10] was “inactive” in each case. The Potency result in test [11], in [12], in [13], in test [14] and in [15] was “inactive” each time. The Potency in test [2] is 68.6 µM (active). For the same molecule, the molecule was classed as inactive in test [17] and in test [7].
Consider `COc1cccc(O)c1`, for which the Potency entry in [1], in test [2], in [3], in test [4], in [6] and in test [16] was “inactive” throughout. The Potency entry in test [8], in [9], in [10], in [12], in test [13] and in test [14] was “inactive” throughout. Also, in [15], the Potency entry is “inactive”. Moreover, the molecule was classed as inactive in test [7].
Take `O=C1c2c(O)ccc([N+](=O)[O-])c2C(=O)c2c([N+](=O)[O-])ccc(O)c21`: the Potency in test [1] was 27.1 µM (active); in test [2], 15.2 µM (active); in [3], 17.1 µM (active); in [6] it was 24.1 µM (active); in test [8], 24.1 µM (active); in test [11], 48.5 µM (active). The Potency in [15] was 13.6 µM (active). The Potency entry in test [5] and in [12] was “inactive” each time.
In the case of `C/C=C/C(=O)Oc1c(CCCCCC(C)C)cc([N+](=O)[O-])cc1[N+](=O)[O-]`, the Potency was 15.4 µM (active) in test [1]; 30.6 µM (active) in test [2]; 48.6 µM (active) in test [3]; 19.3 µM (active) in test [16]; 15.4 µM (active) in test [15]. In test [17], the molecule was called inactive. In addition, the Potency result in test [5], in test [13] and in test [14] was “inactive” each time.
As to `Cc1cc2c(C(C)C)c(O)c(O)c(C=O)c2c(O)c1-c1c(C)cc2c(C(C)C)c(O)c(O)c(C=O)c2c1O`, the Potency in [1] is 29.8 µM (active); in [2] it was 13.3 µM (active); in test [3] it was 23.7 µM (active); in test [16], 13.3 µM (active); in test [15], 18.8 µM (active). In addition, the Potency result in test [4], in test [5], in [12], in [13] and in test [14] was “inactive” each time. The molecule was classed as inactive in test [17].
For the molecule `Nc1cc(Cl)c([N+](=O)[O-])cc1O`, the figures for the Potency in [1] and in test [6] were 48.2 µM (active) and 54 µM (active), respectively. Further, the Potency entry in test [2], in test [3], in test [4], in test [5], in test [8] and in test [9] was “inactive” in each case. For the same molecule, the Potency result in [10], in [11], in test [12], in test [13] and in test [14] was “inactive” in each case. Further, the result in [17] and in test [7] was inactive.

For the origin of these results see PubChem BioAssay (Tox21).
